According to PubChem BioAssay (EPA / NIEHS):
Where “and” joins values, the source holds several entries; their conditions need not be identical. Identical values can stand only once. Inconclusive results are not listed. Calls of active or inactive are those of the source. How the source made its calls: active means hit-call score of the fitted dose curve at least 0.9, where 1 is the maximum; inconclusive means response in the unintended direction; inactive means score below 0.9.

target: human p21 Activated Kinase 4 (PAK4), PAK4 (gene 10298) (UniProt O96013); assay: NVS_ENZ_hPAK4: NovaScreen (NVS) Enzymatic Assay for human p21 Activated Kinase 4 (PAK4) (AID 2283189)
Sequence (O96013 whole entry, looked up): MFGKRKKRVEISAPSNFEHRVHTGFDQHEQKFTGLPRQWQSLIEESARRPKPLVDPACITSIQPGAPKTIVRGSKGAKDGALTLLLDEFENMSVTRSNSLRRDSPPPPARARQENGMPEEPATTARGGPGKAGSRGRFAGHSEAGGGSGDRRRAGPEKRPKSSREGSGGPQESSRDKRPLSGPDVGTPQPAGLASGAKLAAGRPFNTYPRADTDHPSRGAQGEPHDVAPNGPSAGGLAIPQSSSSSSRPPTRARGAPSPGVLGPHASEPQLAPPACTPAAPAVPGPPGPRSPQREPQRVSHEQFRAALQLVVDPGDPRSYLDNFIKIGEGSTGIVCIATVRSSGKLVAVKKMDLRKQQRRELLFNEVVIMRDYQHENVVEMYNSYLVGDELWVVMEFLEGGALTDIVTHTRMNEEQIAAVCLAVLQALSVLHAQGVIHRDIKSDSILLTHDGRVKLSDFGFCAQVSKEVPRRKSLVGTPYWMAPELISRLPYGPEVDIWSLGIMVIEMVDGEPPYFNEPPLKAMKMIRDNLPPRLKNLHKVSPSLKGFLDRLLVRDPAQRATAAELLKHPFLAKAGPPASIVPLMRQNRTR
Experimental: NVS_ENZ_hPAK4 is a biochemical, single-readout assay that uses extracted gene-proteins in a cell-free assay. Measurements were taken 1 hour after chemical dosing in a 384-well plate.NVS_ENZ_hPAK4 is one of one assay component(s) measured or calculated from the NVS_ENZ_hPAK4 assay. It is designed to make measurements of enzyme activity, a form of enzyme reporter, as detected with fluorescence intensity signals by Fluorescence and electrophoretic mobility shift technology.Data from the assay component NVS_ENZ_hPAK4 was analyzed into 1 assay endpoint. This assay endpoint, NVS_ENZ_hPAK4, was analyzed in the positive analysis fitting direction relative to DMSO as the negative control and baseline of activity. Using a type of enzyme reporter, loss-of-signal activity can be used to understand changes in the enzymatic activity as they relate to the gene PAK4. Furthermore, this assay endpoint can be referred to as a primary readout, because this assay has produced multiple assay endpoints where this one serves a enzymatic activity function. To generalize the intended target to other relatable targets, this assay endpoint is annotated to the kinase intended target family, where the subfamily is serine/threonine kinase.
Binding assays used specific radioligands (tritiated, iodinated) with non-radioactive competitive displacement ligands in agonist or antagonist protocols (as indicated) and various reference compounds and inhibitors to titrate specific binding to receptors and transporters. Most enzyme assays (CYPs, kinases, phosphatases, proteases, HDACs) used recombinant protein and specific substrates (fluorescence mostly, some colorimetric and radioactive) and inhibitors, followed by a biochemical separation of substrate and product. All assays for the biochemical HTS were initially run in duplicate at a single concentration (10 uM for CYP450 assays and 25 uM for all others). […] Each assay was run with positive and negative controls, and concurrent controls on every plate. The follow-up (secondary) screen tested active chemical-pairs in concentration series, as well as a few additional assays not tested in the primary screen, some selected negative inactives, and several cases re-run in the concentration series for confirmatory purposes.

| SMILES | outcome | AC50 |
| --- | --- | --- |
| Cc1ccc2oc(CN(Cc3ccccc3)C(=O)Nc3c(F)cc(F)cc3F)c(-c3ccc(Cl)cc3)c2c1 | inactive |  |
| CC(C)(C)c1ccccc1 | inactive |  |
| NC(=O)N1C(=O)C(C(=O)c2cc(Cl)cs2)c2cc(F)c(Cl)cc21 (stereo not given) | inactive |  |
| COc1ccc(-n2nc(C(F)F)cc2-c2ccc(S(C)=O)cc2)cc1 (stereo not given) | inactive |  |
| Cc1[nH]nc2c1N=C(c1ccccc1Cl)c1cc([N+](=O)[O-])ccc1N2 |  | 9.53 µM (active) |
| O=c1[nH]cnc2c1ncn2[C@H]1CC[C@@H](CO)O1 | inactive |  |
| C[C@]12C[C@H](O)[C@H]3[C@@H](CCC4=CC(=O)CC[C@@]43C)[C@@H]1CC[C@@H]2C(=O)CO | inactive |  |
| Cc1[nH]cnc1C[C@H]1CCc2c(C)c3ccccc3n2C1=O | inactive |  |
| O=C(O)[C@H](O)[C@@H](O)C(=O)O | inactive |  |
| CCCCc1oc2ccccc2c1C(=O)c1cc(I)c(OCCN(CC)CC)c(I)c1 | inactive |  |
| FC(F)(F)C(F)(F)C(F)(F)C(F)(F)C(F)(F)C(F)(F)CCI | inactive |  |
| CC[C@H](C)C(=O)O[C@H]1C[C@H](O)C=C2C=C[C@H](C)[C@H](CC[C@@H](O)C[C@@H](O)CC(=O)O)[C@H]21 | inactive |  |
| CCCCCCCC[Si](OCC)(OCC)OCC | inactive |  |
| CC/C(=C(\c1ccccc1)c1ccc(OCCN(C)C)cc1)c1ccccc1 | inactive |  |
| COc1ccc2sc(C(=O)Nc3nnn[nH]3)c(OC(C)C)c2c1 | inactive |  |
| CCc1c(C(=O)NN2CCCCC2)nn(-c2ccc(Cl)cc2Cl)c1-c1ccc(Br)cc1 | inactive |  |
| CCCCCCCCCCCCCC[P+](CCCC)(CCCC)CCCC |  | 14.5 µM (active) |
| O=c1c(O)c(-c2ccc(O)c(O)c2)oc2cc(O)cc(O)c12 | inactive |  |
| CCOC(=O)CCC(=O)OCC | inactive |  |
| O=C(OCCCCCOC(=O)c1ccccc1)c1ccccc1 | inactive |  |

| SMILES | outcome | AC50 |
| --- | --- | --- |
| COc1cc(C(=O)NC2CCN(C)CC2)ccc1Nc1ncc2c(n1)N(C1CCCC1)CC(F)(F)C(=O)N2C | inactive |  |
| CC(C)(c1ccc(O)cc1)c1ccc(O)cc1 | inactive |  |
| Cc1nc(-c2ccccn2)ncc1C(=O)Nn1cc(C)c2cc(F)ccc21 | inactive |  |
| O=C1O[C@H]([C@H](O)CO)C(O)=C1O | inactive |  |
| CC/C(=C\C(=N/O)C(N)=O)C(C)[N+](=O)[O-] (stereo not given) | inactive |  |
| CN(C)C(=O)NC1(c2ccccc2)CCN(CCC[C@]2(c3ccc(Cl)c(Cl)c3)CCCN(C(=O)c3ccccc3)C2)CC1 | inactive |  |
| CC(C)c1cccc(C(C)C)c1N1C(=O)c2ccc(O)cc2C1=O | inactive |  |
| N[C@@H](Cc1cc(I)c(Oc2ccc(O)c(I)c2)c(I)c1)C(=O)O | inactive |  |
| O=C(c1ccc(OCCN2CCCCC2)cc1)c1c(-c2ccc(O)cc2)sc2cc(O)ccc12 | inactive |  |
| CN1C(=O)N(c2ccccc2Br)Cc2cnc(Nc3ccc4c(c3)OCC(CO)O4)nc21 (stereo not given) |  | 8.54 µM (active) |
| COCCO | inactive |  |
| CC1(C)CC(N=C=O)CC(C)(CN=C=O)C1 (stereo not given) |  | 25 µM (active) |
| CC[C@H]1OC(=O)[C@H](C)[C@@H](O[C@H]2C[C@@](C)(OC)[C@@H](O)[C@H](C)O2)[C@H](C)[C@@H](O[C@@H]2O[C@H](C)C[C@H](N(C)C)[C@H]2O)[C@](C)(O)C[C@@H](C)C(=O)[C@H](C)[C@@H](O)[C@]1(C)O | inactive |  |
| CC[C@H](C)C(=O)O[C@H]1C[C@@H](C)C=C2C=C[C@H](C)[C@H](CC[C@@H]3C[C@@H](O)CC(=O)O3)[C@H]21 | inactive |  |
| C=CCCCCCCCCCCCC | inactive |  |
| Cc1cc(Cc2ccc(N)c(C)c2)ccc1N | inactive |  |
| S=C(S)NCCNC(=S)S.[Mn+2].[S-]C([S-])=NCCN=C([S-])[S-].[Zn+2] |  | 5.61 µM (active) and 263 nM (active) |
| CCCC(CCC)C(=O)O | inactive |  |
| O=C(Oc1ccccc1)c1cccc(C(=O)Oc2ccccc2)c1 | inactive |  |
| Cc1ncc([C@@H](CCCCCCc2ccc3c(n2)NCCC3)CC(=O)O)cn1 | inactive |  |
